# In the library only some 2.6% were active in any assay of this set; here they are far more common.
# Cruzain inh Det – blocks cruzain activity in presence of Triton detergent; purified cruzain, Z-FR-AMC fluorescence, 0.01% Triton; Potency, µM, without a hit: max response, negative = inhibition, usual class: inhibitors; actives 0.43% (n = 200,000);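 note: plate controls were neutral wells for no effect and buffer without enzyme for full effect; nearly all actives have a fitted effect of over 40% in size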
# Target sequence (P25779 123-467 limits assumed): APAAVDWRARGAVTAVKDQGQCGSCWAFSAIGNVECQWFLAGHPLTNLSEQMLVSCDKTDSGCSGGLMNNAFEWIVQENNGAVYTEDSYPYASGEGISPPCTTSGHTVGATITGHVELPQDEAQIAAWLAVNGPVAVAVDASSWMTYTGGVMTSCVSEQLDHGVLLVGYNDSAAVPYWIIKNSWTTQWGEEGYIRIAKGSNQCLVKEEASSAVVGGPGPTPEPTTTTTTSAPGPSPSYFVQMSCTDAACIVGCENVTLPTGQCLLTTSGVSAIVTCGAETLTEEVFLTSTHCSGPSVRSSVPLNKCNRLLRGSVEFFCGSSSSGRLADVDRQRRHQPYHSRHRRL
#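 Detergent-containing run (0.01% Triton X-100) in acetate buffer pH 5.5 with 5 mM DTT: enzyme at 1.5 nM final, 15 min compound preincubation at room temperature, then 2 uM Z-FR-AMC substrate. Activity taken as 60 s fluorescence increase at 360/450 nm.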
# Cruzain noTriton – inhibitors of Trypanosoma cruzi cruzain without detergent | P25779 | purified cruzain, Z-FR-AMC fluorescence, no detergent | Potency, µM, for the others: max response, negative = inhibition, hits mostly inhibitors | actives 2.3% (n = 200,000);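 note: plate controls were enzyme without inhibitor for no effect and buffer without enzyme for full effect; nearly all actives have a fitted effect of over 40% in size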
#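 Purified cruzain at 1.5 nM, pre-incubated 15 min with compound at room temperature in 100 mM sodium acetate pH 5.5, 5 mM DTT, 0.00005% Triton X-100. Reaction started with 2 uM Z-FR-AMC; AMC fluorescence increase over 60 s gives rate.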
# Starred values were filed as active, the others as inactive; ? = inconclusive. Calls come from the whole dose curve; as a rule, active = well fitted curve in the direction sought with a large enough effect; inconclusive = small, poorly fitted or top-dose-only effect, or another doubt; inactive = no such curve, though single readings can be large; an effect the other way counts as inactive or inconclusive. Potency is the fitted concentration of half-maximal effect.
SMILES,Cruzain inh Det,Cruzain noTriton
C[C@H](C(=O)c1ccccc1)C(c1ccccc1)N1CCOCC1 (stereo not given in full),5%,10%
COc1ccc(C(C(=O)NC2CCCC2)N(C(=O)c2snc(-c3ccc(F)cc3)c2N)c2cccc(F)c2)cc1 (stereo not given),-1%,10µM*
Cc1cccc(-c2nnc(NC(=O)c3cccs3)s2)c1,0%,16µM*
CCCCc1cc(=O)oc2cc(OCc3nn[nH]n3)c(Cl)cc12,-8%,2%
Cc1ccc(S(=O)(=O)CC(=O)Nc2nc3c(C)cccc3s2)cc1,-5%,25µM*
CCOC(=O)[C@]1(CC(=O)O)CCCC1=O,3%,-7%
CC1(c2ccccc2)CC(C)(C)N2C(=O)/C(=C3\SC(=S)NC3=O)c3cccc1c32 (stereo not given),-10%,7.9µM*
COc1ccccc1CCNC(=O)c1ccc(-c2nc(CSc3ccc(C)cc3)c(C)o2)cc1,-7%,-4%
N#C/C(C(=O)NCc1ccccc1)=C1/N=C(NC(=O)c2cccs2)c2ccccc21,-4%,25µM*
COc1ccccc1OCCn1c(NC(=O)c2ccc(Cl)cc2)nc2ccccc21,-2%,3%
COc1ccccc1/C=N/n1c(N)c(S(=O)(=O)c2cccs2)c2nc3ccccc3nc21,4%,7.9µM*
CC(=O)NCC(=O)N(C)C(C(=O)Nc1ccc(C(C)C)cc1)c1ccccc1 (stereo not given),1%,?
O=C(Nc1ccc2c(c1)OCO2)C1CCN(S(=O)(=O)c2cccs2)CC1,-1%,?
COc1cc(NC(=O)CSc2nc3ccccc3n2-c2ccccc2)c(C)cc1[N+](=O)[O-],1%,7.9µM*
COc1ccc(-n2c(SCC(=O)Nc3sc4c(c3C#N)CCCC4)nnc2-c2ccccc2OC)cc1,-2%,25µM*
N#Cc1c(-c2ccccc2)cc(C2CC2)nc1SCC(=O)c1cccs1,1%,?
Cc1nn(-c2ccccn2)c2c1C(c1ccccc1Cl)C1=C(N2)c2ccccc2C1=O (stereo not given),-2%,-14%
CCOc1ccc(-c2nonc2NC(=O)c2ccc(C)cc2)cc1OCC,-1%,-9%
O=C(O)c1cc(N=Nc2ccc([N+](=O)[O-])cc2)ccc1O,-8%,-8%
COc1ccccc1NC(=O)c1c(NC(=O)COc2ccccc2)sc2c1CCCCC2,0%,-7%
Cc1c(NC(=O)c2ccc(Cl)cc2)cc(C(C)C)c(O)c1S(=O)(=O)c1ccc(Cl)cc1,0%,32µM*
Cc1ccc2cc(/C=N/NC(=O)[C@H](C)NC(=O)OC(C)(C)C)c(Cl)nc2c1,-1%,2%
CC(C)(C)c1ccc(-c2csc(NC(=O)CN3C(=O)NC4(CCCCC4)C3=O)n2)cc1,2%,7.9µM*
COc1ccc(/C=N/NC(=O)CCSc2nc3ccccc3s2)cc1OC,-10%,?
O=C(O)c1ccc2nc(-c3cc4cc(Cl)ccc4oc3=O)[nH]c2c1,3%,5%
SMILES,Cruzain inh Det,Cruzain noTriton
CCOC(=O)COc1nc(N(C)C)nc(N(C)C)n1,12%,4%
C/C(=N\NC(=O)c1ccc(CN2CCOCC2)cc1)c1cccc([N+](=O)[O-])c1,1%,-9%
COc1ccc(Nc2ncnc3c2c(-c2ccccc2)cn3-c2ccc(C)c(Cl)c2)cc1OC,1%,-1%
COc1ccc2c(c1)c(=O)c(S(=O)(=O)c1ccccc1)cn2CC(=O)Nc1ccc2c(c1)OCO2,-7%,9%
Cc1ccc(S(=O)(=O)NCCC(=O)NCc2ccco2)cc1,0%,3%
COc1cccc(NC(=O)c2oc3ccccc3c2NC(=O)C23CC4CC(CC(C4)C2)C3)c1,0%,-11%
COc1ccc(OC)c(NC(=O)CC(=O)Nc2ccc3nc4n(c(=O)c3c2)CCCCC4)c1,-7%,?
CC1C(NC(=O)/C(=N/OC(C)(C)C(=O)O)c2csc(N)n2)C(=O)N1S(=O)(=O)O (stereo not given),3%,-5%
c1ccc(-c2cnc(-c3ccc(-c4ncc(-c5ccccc5)o4)cc3)o2)cc1,3%,-1%
CC(C)(C)c1ccc(C(=O)NCC(=O)OCC(=O)Nc2ccccc2[N+](=O)[O-])cc1,-6%,5%
COc1cc(/C=N/NC(N)=S)cc(Br)c1OCc1ccccc1F,0.56µM*,0.2µM*
O=C(Nc1ccc2c(c1)OCO2)[C@@H]1[C@@H]2C(=O)N(C3CCCCC3)C(=O)[C@@H]2C2c3ccccc3C=CN21 (stereo not given in full),-6%,20µM*
O=C(N/N=C/c1cccc(Oc2ccc([N+](=O)[O-])cc2[N+](=O)[O-])c1)c1cncc(Br)c1,-2%,25µM*
c1ccoc1,-1%,-5%
Cc1ccc(NCC(=O)N/N=C/c2cc3ccccc3nc2Cl)cc1,-15%,25µM*
O=C(Nc1ccc(O)c(-c2nc3ccccc3o2)c1)C1(c2ccc(Br)cc2)CCCC1,0%,5µM*
COCCn1c(=O)c(-c2ccccc2)nc2cnc(OC)nc21,-4%,-11%
COC(=O)[C@@]1(Cc2ccccc2)[C@H]2c3cc(C(=O)N(C)C)n(Cc4ccc(S(C)(=O)=O)cc4)c3C[C@H]2CN1C(=O)c1ccccc1,-3%,?
CCC(C)CCCCC(=O)N[C@@H](CCN)C(=O)N[C@H](C(=O)N[C@@H](CCN)C(=O)N[C@H]1CCNC(=O)C([C@@H](C)O)NC(=O)[C@@H](CCN)NC(=O)[C@H](CCN)NC(=O)[C@H](CC(C)C)NC(=O)[C@@H](CC(C)C)NC(=O)[C@H](CCN)NC1=O)[C@@H](C)O (stereo not given in full),-10%,-3%
C=CCNC(=O)c1cc2c(=O)n3cc(C)ccc3nc2nc1NCC1CCCO1 (stereo not given),22µM*,?
Cc1cccc(NC(=O)c2sc3nc(-c4cc5ccc(O)cc5oc4=O)[nH]c(=O)c3c2C)c1,0%,-11%
Cc1cnc(CNc2ncnc3ccc(-c4ccc(N(C)C)cc4)cc23)cn1,-4%,-2%
COc1ccc(-c2nn(-c3ccccc3)cc2/C=N/NC(N)=S)cc1OC,1.6µM*,0.63µM*
Cc1cc(/C=C(\C#N)C(=O)NCCc2c[nH]c3ccccc23)c(C)n1C,-8%,0%
CCC(C(=O)Nc1ccc(C)c(Cl)c1)n1c(=O)c(-c2ccccc2NC(C)=O)nc2ccccc21 (stereo not given),-2%,11%
SMILES,Cruzain inh Det,Cruzain noTriton
CC1CCN(S(=O)(=O)c2ccc3c(c2)N(CC(=O)NC(C)c2ccccc2)C(=O)CS3)CC1 (stereo not given),-4%,4%
CCOc1ccc(CCNC(=O)c2cc3c(s2)-c2ccccc2OC3)cc1OCC,-17%,8%
Clc1ccccc1-c1nc(Nc2ccccc2)nc2ccc(Br)cc12,-1%,25µM*
CCOC(=O)C1=C(CN(C)Cc2ccccc2)NC(=O)NC1c1ccc(OC(C)C)cc1 (stereo not given),-3%,-4%
COc1cccc(C(=O)Nc2ccc(-n3nncc3-c3ccccc3)cc2)c1,2%,-5%
O=[N+]([O-])c1ccc(N2CCN(c3nc(-c4ccc(Cl)cc4)cs3)CC2)cc1,-2%,13µM*
O=C(Cc1ccc(-c2ccccc2)cc1)NCCS(=O)(=O)N1CCN(c2ccccc2F)CC1,1%,13µM*
COc1ccccc1N1CCN(C(=O)C2CCN(S(=O)(=O)c3cn(C)cn3)CC2)CC1,1%,2%
O=C(Cn1c(=O)n(Cc2ccc3c(c2)OCO3)c(=O)c2ccc(C(=O)NC3CCCCC3)cc21)Nc1ccccc1F,0%,13µM*
Cc1ccc(NC(=O)CSc2nc3c(c(=O)[nH]2)CCC3)cc1C,2%,?
CNc1cc(-c2ccccc2C(F)(F)F)ncn1,0%,15%
O=C(O)/C=C\c1ccc[c]([Sb])c1,-4%,14%
CCCCCCC(=O)Nc1nc(C)c(-c2csc(Nc3cc(Cl)ccc3C)n2)s1,3%,10µM*
CC1(C)N=C(N)NC(Nc2cccc(Br)c2)=N1,-1%,6%
O=C(COC(=O)c1cc(-c2ccccc2)nc2ccccc12)Nc1ccc2c(c1)OCO2,-4%,?
Cc1ccc(-c2nnn(CC(=O)NCCC3=CCCCC3)n2)cc1,8%,?
Cc1cccc(S(=O)(=O)N2CN(Cc3ccco3)c3nc4ccccc4nc32)c1,-8%,25µM*
Cc1nn(-c2ccccc2)c(Cl)c1/C=C1\SC(=S)N(C)C1=O,-5%,-16%

# High-throughput results from PubChem BioAssay.
